Experimental data: PubChem BioAssay AID1030 (National Center for Advancing Translational Sciences (NCATS), 2008)
Where “and” joins values, the source holds several entries; their conditions need not be identical. Equal entries are not always repeated. Screen size: about 220,000 compounds; about 16,000 (7.3%) were called active. About 25% were inconclusive and are not listed. The call rests on the fitted dose curve; in most records, active means well fitted inhibition curve with a large enough effect (not every such curve was filed as active); inconclusive means small, poorly fitted or top-dose-only effect, or another doubt; inactive means no such curve, though single readings can be large or run the other way. Shown is part of a subset that was picked to be rich in actives.

Biological target: Aldehyde dehydrogenase 1A1 (Homo sapiens) (UniProt P00352)
Sequence (P00352 whole entry, looked up): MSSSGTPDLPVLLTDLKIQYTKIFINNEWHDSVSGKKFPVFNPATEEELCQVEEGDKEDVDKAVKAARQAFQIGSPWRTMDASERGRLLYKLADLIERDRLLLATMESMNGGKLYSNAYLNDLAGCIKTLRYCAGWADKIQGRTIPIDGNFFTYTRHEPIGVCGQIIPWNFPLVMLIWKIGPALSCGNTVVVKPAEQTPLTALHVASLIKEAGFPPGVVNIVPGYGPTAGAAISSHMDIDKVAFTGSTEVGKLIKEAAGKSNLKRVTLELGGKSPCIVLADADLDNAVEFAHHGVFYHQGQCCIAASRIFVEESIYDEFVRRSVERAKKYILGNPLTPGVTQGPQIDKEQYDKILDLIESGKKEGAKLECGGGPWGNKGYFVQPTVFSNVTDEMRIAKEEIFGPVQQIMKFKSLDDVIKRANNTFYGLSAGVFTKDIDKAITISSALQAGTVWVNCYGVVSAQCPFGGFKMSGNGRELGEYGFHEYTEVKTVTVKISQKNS
Assay: qHTS Assay for Inhibitors of Aldehyde Dehydrogenase 1 (ALDH1A1);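 on activity, negative = inhibition: plate controls were no enzyme wells and a reference inhibitor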
Conditions: Purified ALDH1A1, NADH fluorescence, propionaldehyde substrate; series mostly up to 75.3 µM; activity, negative = inhibition: at the top concentration
Potency means the concentration at half of the fitted maximal effect.

| Structure (SMILES) | Potency | activity, negative = inhibition |
| --- | --- | --- |
| CN(C)C(=O)Oc1cc(=O)n2c3c(cccc13)CCC2 |  | -0.966% (inactive) |
| Cc1cccc([C@H](C)c2cnc[nH]2)c1C |  | -6.99% (inactive) |
| CCOCCc1c(O)[nH]c(=S)[nH]c1=O |  | -3.64% (inactive) |
| CCCCCCCCCCCCCC(=O)O[C@@H]1[C@@H](C)[C@@]2(O)[C@@H](C=C(CO)C[C@]3(O)C(=O)C(C)=C[C@@H]23)[C@@H]2C(C)(C)[C@]12OC(C)=O |  | -2.86% (inactive) |
| CN(C)c1nc(N(C)C)nc(N(C#N)CCCl)n1 | 6.31 µM (active) |  |
| CC(=O)CC(C)C | 12.6 µM (active) |  |
| CN1CCN(C(=O)O[C@@H]2c3nccnc3C(=O)N2c2ccc(Cl)cn2)CC1 |  | -0.229% (inactive) |
| CC(=O)Cc1ccc(OC(C)C)cc1 |  | 4.31% (inactive) |
| O=C(OCC(=O)c1cccs1)C1=COCCO1 | 14.1 µM (active) |  |
| COC(=O)c1ccc2[se]c(CC3CCCCC3)c(I)c2c1 |  | 4.76% (inactive) |
| CC(=O)Nc1ccccc1C(=O)OCC(=O)c1cccc2ccccc12 |  | 1.69% (inactive) |
| Cc1ccc(-c2nn(CCC#N)cc2C(=O)O)cc1C |  | 18.1% (inactive) |
| CC[N+](CC)(CC)CCCCCCCCCC[N+](CC)(CC)CC |  | 0.542% (inactive) |
| Cn1c(O)c(C=NCCCC(=O)O)c(=O)n(C)c1=O |  | -4.25% (inactive) |
| C[C@@H]1C[C@@H]2O[C@H]2/C=C\C=C\C(=O)Cc2c(Cl)c(O)cc(O)c2C(=O)O1 |  | -5.35% (inactive) |
| O=C(C1CC(=O)N(C2CCCC2)C1)N1CCC2(CC1)OCCO2 (stereo not given) |  | 2.67% (inactive) |
| CC(=O)c1c(O)c(C)c(O)c(Cc2c(O)c3c(c(C(=O)/C=C\c4ccccc4)c2O)OC(C)(C)C=C3)c1O | 22.4 µM (active) |  |
| O=C1C2CCN(CC2)C1(CO)CO | inactive |  |
| CCCCC(=O)N/N=C/c1c(O)n(CC)c(=S)n(CC)c1=O |  | -14.7% (inactive) |
| ClC(Cl)=C(Cl)C(Cl)=C(Cl)Cl |  | 6.19% (inactive) |
| N#CC1=C(N)Oc2c(c(=O)oc3ccccc23)C1c1ccccc1OC(=O)c1cccs1 (stereo not given) |  | 4.05% (inactive) |
| c1ccc2sc(SNC3CCCCC3)nc2c1 | 0.794 µM (active) |  |
| NCC[Se][Se]CCN | 3.55 µM (active) |  |
| CCOC(=O)c1ncn2c1[C@@H]1CCCN1C(=O)c1cc(OC)ccc1-2 |  | -5.12% (inactive) |

| Structure (SMILES) | Potency | activity, negative = inhibition |
| --- | --- | --- |
| COc1ccc(CCn2c(O)c(C=NC3CC3)c(=O)[nH]c2=O)cc1OC |  | 11% (inactive) |
| CC1(C)C(c2ccccc2)=NC(c2cccnc2)=[N+]1[O-] |  | 4.87% (inactive) |
| CN(C)c1ccc(/C=C2\CC3C4CC=C5CC(O)CCC5(C)C4CCC3(C)C2=O)cc1 (stereo not given) |  | 1.47% (inactive) |
| C=CCN1C(=O)C2(C(C(=O)OCC)=C(N)Oc3c2c(=O)oc2ccccc32)c2ccccc21 (stereo not given) | 0.398 µM (active) |  |
| O=C(NCC(c1cccnc1)N1CCN(c2ccccc2)CC1)Oc1ccccc1 (stereo not given) |  | -6.2% (inactive) |
| CCN(CC)P(=O)(Oc1cccc(C)c1)N(CC)CC |  | 2.46% (inactive) |
| CN(C)CCCN=Cc1c(O)n(Cc2ccco2)c(=O)[nH]c1=O |  | -1.51% (inactive) |
| Cc1ccc(-c2cc(C(=O)N3CCC4(CC3)OCCO4)no2)cc1 |  | -7.21% (inactive) |
| C[C@H]1CC[C@@]2(NC1)O[C@@H]1C[C@H]3[C@@H]4CC=C5C[C@@H](O)CC[C@]5(C)[C@@H]4CC[C@]3(C)[C@@H]1[C@@H]2C |  | 6.18% [at 20.9 µM] (inactive) |
| c1ccc2sc(C3CCCNC3)nc2c1 (stereo not given) |  | 8.39% (inactive) |
| CC(C(=O)Nc1ccc(Cl)cc1Cl)N1CC=C(c2ccccc2)CC1 (stereo not given) |  | -8.8% (inactive) |
| O=c1oc2ccccc2c(O)c1C(c1ccccc1O)c1c(O)c2ccccc2oc1=O |  | 10.4% (inactive) |
| CN(C)/C=C(\C=[N+](C)C)c1[nH]ncc1[N+](=O)[O-] |  | -1.75% (inactive) |
| Cc1cccc(N2C(=O)NC(=O)/C(=C\c3cnn(-c4ccccc4)c3)C2=O)c1 | 7.08 µM (active) |  |
| CCOc1ccc(C2SCC(=O)Nc3c2c(C)nn3C2CCOC(C)(C)C2)cc1 (stereo not given) |  | 19.5% (inactive) |
| CC12CN3CC(C)(CN(C1)C3c1cccs1)C2 (stereo not given) |  | 4.85% (inactive) |
| CCOC(=O)C1CN(C)CCC1=O (stereo not given) |  | 3.02% (inactive) |
| CC(=O)c1c(O)c(C)c(O)c(Cc2c(O)c3c(c(C(=O)/C=C/c4ccccc4)c2O)OC(C)(C)C=C3)c1O | 17.8 µM (active) and 14.1 µM (active) |  |
| O=C1NC(=O)C(CCc2ccccn2)(Cc2cccc(Cl)c2Cl)C(=O)N1c1ccc(Br)cc1 (stereo not given) |  | 2.63% (inactive) |
| CNC(C)[C@@H](O)c1ccccc1 (stereo not given in full) |  | -5.15% (inactive) |
| O=C(O)C1C2CCC(O2)C1C(=O)O (stereo not given) |  | 8.57% (inactive) |
| CC[C@H]1CN2CCc3cc(OC)c(OC)cc3[C@@H]2C[C@@H]1C[C@H]1NCCc2cc(OC)c(OC)cc21 | inactive |  |
| CCN1C[C@@]2(COC)CC[C@H](OC)[C@]34[C@@H]1[C@]1(OCO[C@@]15C[C@@H](OC)C1C[C@H]3[C@H]5[C@@H]1OC)[C@H](O)[C@@H]24 |  | -7.9% [at 20.9 µM] (inactive) |
| Cc1cc(C)cc(NC(=S)NC2CC3CCCC(C2)N3Cc2cccs2)c1 (stereo not given) |  | -4.86% (inactive) |

| Structure (SMILES) | Potency | activity, negative = inhibition |
| --- | --- | --- |
| COC(=O)CN1C(=O)C2(C(C(=O)OC)=C(N)Oc3ccccc32)C2=C1CC(C)(C)CC2=O (stereo not given) | 1 µM (active) |  |
| CCN1C[C@]2(COC)C(O)C[C@H](OC)[C@@]34C5C[C@]6(O)C(OC)C(O)[C@](OC(C)=O)(C5C6OC(=O)c5ccccc5)C(C(OC)C23)C14 (stereo not given in full) |  | -3.76% (inactive) |
| c1ccc2sc(N3CCNCC3)nc2c1 |  | 8.53% (inactive) |
| C=CCSSCC=C | 6.31 µM (active) |  |
| COc1ccc(C(=O)C2CCCN(Cc3ccc(C)s3)C2)cc1OC (stereo not given) |  | -3.12% (inactive) |
| O=Cc1cn(Cc2ccc(F)cc2Cl)c2ccccc12 | 3.16 µM (active) |  |
| ClC(Cl)(Cl)c1ccccc1 | inactive |  |
| CN(C)C1C(=O)C(C(N)=O)=C(O)[C@@]2(O)C(=O)C3=C(O)c4c(O)cccc4[C@@](C)(O)C3C[C@@H]12 (stereo not given in full) |  | -12.3% (inactive) |
| Fc1ccc(C(OCCN2CCN(C/C=C\c3ccccc3)CC2)c2ccc(F)cc2)cc1 |  | -3.07% (inactive) |
| CCC/C(=N\O)c1c[nH]c2ccccc12 |  | 5.13% (inactive) |
| c1ccc(CN2CC[C@@]3(CCCNC3)C2)cc1 |  | 6.49% (inactive) |
| CCOC(=O)CC1=C(C(=O)OCC)C2(C(=O)N1)C(C(=O)OC)=C(N)Oc1ccccc12 (stereo not given) |  | 6.23% (inactive) |
| CCOC(=O)C1=C(C)OC(N)=C(C(=O)OC)C12C(=O)Nc1ccc(Br)cc12 (stereo not given) |  | 0.235% (inactive) |
| Cc1cc(-c2ccc(N)c(C)c2)ccc1N | 28.2 µM (active) |  |
| O=C1NC(=O)N(c2ccc(F)cc2)C(=O)/C1=C/c1ccc2c(c1)CCCN2Cc1ccccc1 | 0.158 µM (active) |  |
| COC(=O)N(c1ccc(OC)cc1)P1(=S)OCCC(C)O1 (stereo not given) | 2.24 µM (active) |  |
| O=C(CSC1c2ccccc2-c2ccccc21)N/N=C/c1ccccc1 |  | -2.88% (inactive) |
| CO[C@@H]1C[C@@H](C[C@H]2CC[C@H](C)[C@@H]([C@@H](C)C(=O)O)O2)O[C@]2(O[C@](C)([C@H]3CC[C@@](C)(C4OC([C@H]5O[C@@](O)(CO)[C@H](C)C[C@@H]5C)C[C@@H]4C)O3)C[C@H]2C)[C@@H]1C (stereo not given in full) |  | -0.0239% (inactive) |
| CCCC[N+]1(C)C2CC(OC(=O)C(CO)c3ccccc3)CC1C1OC12 (stereo not given) | inactive |  |
| C=CCN1CCC23c4c5ccc(O)c4O[C@H]2C(=O)CC[C@@]3(O)C1C5 (stereo not given in full) | inactive |  |
| COc1cc2c(cc1OC)[C@@H]1C(=O)c3ccc(O)c(CC=C(C)C)c3OC1CO2 (stereo not given in full) |  | 9.01% (inactive) |
| COC1=C[C@@H]2[C@@H]3Cc4ccc(OC)c(O)c4[C@]2(CCN3C)CC1=O |  | 0.364% (inactive) |
| NC[C@H](O)c1ccc(O)cc1 |  | -2.77% [at 20.9 µM] (inactive) |
| CC1CCCCN1Cc1cccnc1 (stereo not given) |  | -10.2% (inactive) |

| Structure (SMILES) | Potency | activity, negative = inhibition |
| --- | --- | --- |
| CC(C)CC(C)Nc1ccc(Nc2ccccc2)cc1 (stereo not given) | 14.1 µM (active) |  |
| CCCOC(=O)C1C2c3ccccc3C(c3ccccc32)C1C(=O)O (stereo not given) |  | -3.46% (inactive) |
| O=C(CN1CCCC1=O)NCCc1ccccc1 |  | 4.93% (inactive) |
| CC(C)(O)c1[se]c2ccccc2c1I |  | -9.12% (inactive) |
| COc1ccc(C2=NOC(COC(=O)c3ccc4ccccc4n3)C2)cc1 (stereo not given) | 5.62 µM (active) |  |
| COc1cc(C(=S)N2CCOCC2)ccc1O | 18.9 µM (active) |  |
| Cc1ccc(S(=O)(=O)O[C@H]2CN3CCC2CC3)cc1 |  | 4.24% [at 13.5 µM] (inactive) |
| C/C(=C\C=C/[C@@H](C)C(=O)O)[C@H]1CN[C@H](C(=O)O)[C@@H]1CC(=O)O |  | -4.2% (inactive) |
| CC(=O)NC(=O)NC(C)Cc1ccccc1 (stereo not given) |  | 4.95% (inactive) |
| c1ccc(C2NCc3ccccc3-n3cccc32)cc1 (stereo not given) |  | -2.04% (inactive) |
| CC[N+]1(C)CCCC(OC(=O)C(O)(c2ccccc2)c2ccccc2)C1 (stereo not given) | inactive |  |
| CC(C)(c1ccc(OC[C@@H]2CO2)cc1)c1ccc(OC[C@H]2CO2)cc1 |  | -3.47% (inactive) |
| NCC(O)c1ccc(O)cc1 (stereo not given) | inactive |  |
| ClCCBr |  | 6.88% (inactive) |
| O=C1C2(Cl)C3(Cl)C4(Cl)C(Cl)(Cl)C5(Cl)C3(Cl)C1(Cl)C5(Cl)C24Cl (stereo not given) |  | 0.669% (inactive) |
| CCc1cccc2c(C#N)cn(CC(=O)N3CCOCC3)c12 |  | 0.358% (inactive) |
| COc1ccc2c3c1O[C@H]1C[C@@H](O)C=C[C@@]31CCN(C)C2 |  | -3.43% (inactive) |
| CCCn1c(C(=O)c2ccccc2OC)nc2ccccc21 |  | -12.3% (inactive) |
| C1CC[C@H]([C@@]23C[C@H](C[C@H]4CCCN[C@H]42)[C@@H]2CCCCN2C3)NC1 |  | 5.48% (inactive) |
| CCOC(=O)C(O)(c1ccc(N=Cc2ccccc2O)c(C)c1)C(F)(F)F (stereo not given) |  | -8.17% (inactive) |
| COC1=C[C@]23CCCN2CCc2cc4c(cc2[C@@H]3[C@@H]1O)OCO4 |  | -1.15% (inactive) |
| CC(C)n1c(=O)c(C=Nc2ccc(Br)cc2)c(O)n(Cc2ccco2)c1=O | 14.1 µM (active) |  |
| Cc1ccsc1C(=O)C1CCCN(Cc2ccc(O)cc2)C1 (stereo not given) |  | -0.25% (inactive) |
